Compounds with a hit are over-represented: about 2.8% of the library has one in this group of screens.
Pol kappa inh – inhibitors of human DNA polymerase kappa; 0.53% of 400,000 active; Potency, µM (highest dose often 107 µM), most hits filed as inhibitors; Q9UBT6; purified Pol kappa, fluorescent DNA synthesis assay, 10 min; AID 588579
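Readout: fluorescence, taken kinetically at 0 and 10 min. Conditions: 10 nM Pol kappa, 15 min RT compound preincubation, 50 nM substrate final. Controls: enzyme-free buffer wells.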
Pol eta inh – DNA polymerase eta (human) inhibition. Q9Y253. recombinant Pol eta, fluorescent DNA replication assay. Potency, µM (highest dose often 114 µM), usual class: inhibitors. 1.2% of 390,000 active
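Fluorescent replication assay: 50 nM final substrate added after a 15 min room-temperature compound preincubation with 10 nM enzyme. Signal taken at 0 min and again at 10 min.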
Pol beta inh – blocks human DNA polymerase beta activity; P06746; Pol beta primer extension/strand displacement, fluorescence kinetic; Potency, µM (series often up to 114 µM), actives largely listed as inhibitors; 1.3% of 340,000 active
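Curves were derived by four-parameter Hill fits of normalized qHTS data. The kinetic fluorescent primer-extension read was taken at 0 and 10 min after 50 nM substrate, following a 15 min room-temperature preincubation of 10 nM enzyme with compounds.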
PI5P4Ka inh – inhibitors of human PI5P4K alpha. AID 652105. PI5P4Kalpha enzyme, ADP-Glo luminescence, 60 min; active compounds read low. 1.2% of 330,000 active. max response, %. P48426; active = max response of -50% or lower; inconclusive = between -30% and -50%; inactive = -30% or higher; note: value at the top dose of about 77 µM
Target sequence (P48426 whole entry, looked up): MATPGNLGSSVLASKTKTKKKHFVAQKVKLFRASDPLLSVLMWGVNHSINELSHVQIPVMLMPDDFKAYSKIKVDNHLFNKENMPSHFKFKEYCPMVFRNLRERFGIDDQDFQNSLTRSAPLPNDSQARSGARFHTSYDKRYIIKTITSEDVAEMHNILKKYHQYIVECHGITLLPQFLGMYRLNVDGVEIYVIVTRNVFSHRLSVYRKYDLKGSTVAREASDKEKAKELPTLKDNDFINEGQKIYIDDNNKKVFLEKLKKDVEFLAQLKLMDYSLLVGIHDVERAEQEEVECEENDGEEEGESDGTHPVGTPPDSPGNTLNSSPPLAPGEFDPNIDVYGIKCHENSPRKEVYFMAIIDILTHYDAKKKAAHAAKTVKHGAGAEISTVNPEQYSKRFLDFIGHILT
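Controls without substrate or without enzyme flank wells where PI5P4Kalpha converts substrate using 5 microM ATP (final). Incubation lasts 60 minutes at room temperature; ADP formed is read by ADP-Glo luminescence.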
FEN1 inh – human FEN1 inhibition | Recombinant FEN1 flap cleavage, fluorescence, 15 min | P39748 | Potency, µM (titrated, usually from 114 µM), most hits filed as inhibitors | 0.35% of 390,000 active; note: nearly all actives have a fitted effect of over 65% in size
Target sequence (P39748 whole entry, looked up): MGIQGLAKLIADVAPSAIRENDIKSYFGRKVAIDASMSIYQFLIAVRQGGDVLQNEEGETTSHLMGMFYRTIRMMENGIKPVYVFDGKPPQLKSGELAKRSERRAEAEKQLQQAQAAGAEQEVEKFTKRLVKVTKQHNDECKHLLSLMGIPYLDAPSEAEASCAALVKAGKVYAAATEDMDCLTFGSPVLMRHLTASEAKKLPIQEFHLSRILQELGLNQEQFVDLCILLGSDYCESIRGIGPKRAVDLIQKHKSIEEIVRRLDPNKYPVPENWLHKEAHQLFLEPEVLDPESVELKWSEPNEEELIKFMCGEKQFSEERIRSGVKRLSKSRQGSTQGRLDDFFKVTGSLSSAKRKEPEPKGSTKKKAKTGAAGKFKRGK
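Quantitative HTS format: each compound was titrated, incubated with 10 nM nuclease for 15 min at room temperature, then challenged with flap substrate at 50 nM final. Signal change over 15 min gave concentration–effect curves.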
Pol iota inh – blocks human DNA polymerase iota activity | Potency, µM (top dose mostly 115 µM), usual class: inhibitors | 1% of 390,000 active | Q9UNA4 | Pol iota fluorescent replication assay, 10 min | AID 588590
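Fluorescent replication assay read twice, at 0 min and 10 min after adding 50 nM (final) substrate. Enzyme (10 nM) and compounds were first incubated 15 min at room temperature; enzyme-free buffer wells were negative controls.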
Each line names hits and unclear results; the compound was inactive in the other large screens. Unless noted, calls come from the whole dose curve; as a rule, active = well fitted curve in the direction sought with a large enough effect; inconclusive = small, poorly fitted or top-dose-only effect, or another doubt; inactive = no such curve, though single readings can be large; an effect the other way counts as inactive or inconclusive.

COC(=O)c1cc(C(=O)OC)n(Cc2ccc(C)cc2)c1C	Pol kappa inh inconclusive, Pol eta inh 35µM, FEN1 inh inconclusive, Pol iota inh inconclusive
CC(C)c1ccc(S(=O)(=O)/N=C2/C=CC(=O)c3ccccc32)cc1	none (no result: Pol kappa inh, Pol eta inh, PI5P4Ka inh, FEN1 inh, Pol iota inh)
COc1ccc(-c2cc(C(F)(F)F)nc(SCC(=O)NCC(C)C)n2)cc1OC	none (no result: PI5P4Ka inh)
Cc1cc(C(=O)Cn2nc(C(=O)O)c3ccccc3c2=O)c(C)n1-c1ccc(F)cc1	none
CC1=NN(c2ccc(C)c(C)c2)C(=O)/C1=C/c1ccc2c(c1)n(C)c(=O)n2C	FEN1 inh inconclusive, Pol iota inh 1.41µM
Cc1ccc(/C=C2\SC(N3CCN(C(c4ccccc4)c4ccccc4)CC3)=NC2=O)o1	Pol beta inh 40µM, PI5P4Ka inh inconclusive
O=c1c2ccccc2oc2ccc(-c3ccoc3)cc12	Pol kappa inh inconclusive, FEN1 inh inconclusive, Pol iota inh 14µM (no result: Pol eta inh, Pol beta inh, PI5P4Ka inh)
O=C(O)c1cccc(N2C(=O)C3C4C=CC(C4=C(c4ccccc4)c4ccccc4)C3C2=O)c1 (centres undefined)	Pol beta inh 50.1µM
COc1cc(/C=C2/C(=O)NN(c3cccc(C)c3)C2=O)ccc1OC(=O)c1ccco1	Pol eta inh 28µM, Pol iota inh inconclusive
O=[N+]([O-])c1cc([N+](=O)[O-])c2nonc2c1Nc1ccc(O)cc1	PI5P4Ka inh inconclusive, FEN1 inh inconclusive, Pol iota inh 2.5µM
CC1(C(=O)Nc2cccc(C#N)c2)CCN1C(=O)c1ccccc1CCc1ccccc1 (centres undefined)	none (no result: Pol kappa inh, Pol eta inh, Pol beta inh, FEN1 inh, Pol iota inh)
Fc1cccc(CSc2nc3ncc(Cl)cc3[nH]2)c1	Pol beta inh 35µM, Pol iota inh 71µM
O=C(CCl)N(c1ccccc1)c1c[nH]c2ccccc12	Pol eta inh 14µM
Nc1nnnn1CC(=O)N/N=C/c1ccccn1	none
COc1ccccc1OC(C)C(=O)Nc1c(C(=O)c2ccc(Cl)cc2)oc2ccccc12 (centres undefined)	none (no result: PI5P4Ka inh)
O=C(c1ccc(N2C(=O)CCC2=O)cc1)N1CCCSC1=Nc1ccccc1	none (no result: Pol kappa inh, Pol beta inh, FEN1 inh, Pol iota inh)
CC(C)CN(CC(C)C)C(=O)C1CCCN(S(=O)(=O)c2ccc3c(c2)oc(=O)n3C)C1 (centres undefined)	none (no result: PI5P4Ka inh)
O=[N+]([O-])C(=C1Nc2ccccc2N1)C(Cl)=C(Cl)Cl	Pol iota inh 50µM
COc1ccc(Cl)c(Cn2c(NCc3ccco3)nc3c2c(=O)n(C)c(=O)n3C)c1	Pol kappa inh inconclusive, Pol eta inh inconclusive, Pol beta inh 14.1µM, PI5P4Ka inh inconclusive, Pol iota inh inconclusive
Cc1ccc(C2=Nc3ccccc3N=C(c3ccc(F)cc3)C2)c(O)c1	none (no result: PI5P4Ka inh)
CN1CC(O)C2=CC(=O)C(=O)C=C21 (centres undefined)	Pol kappa inh 0.32µM (no result: Pol eta inh, Pol beta inh, PI5P4Ka inh, FEN1 inh, Pol iota inh)
Cn1c(SCC(=O)NCC2CCCO2)nc2scc(-c3ccccc3)c2c1=O (centres undefined)	none (no result: Pol beta inh)
COc1cc2nc(N3CCN(C)CC3)nc(NC3CCN(Cc4ccccc4)CC3)c2cc1OC	FEN1 inh inconclusive (no result: Pol eta inh, Pol beta inh, PI5P4Ka inh)
O=[N+]([O-])c1c(NCc2ccco2)ccc2nonc12	Pol beta inh 3.16µM
COc1ccccc1/C=C/C(=O)Nc1ccc(S(=O)(=O)Nc2cc(C)on2)cc1	none
Cn1nnc2c(N3CCCCC3)ncnc21	none (no result: PI5P4Ka inh)
O=C(CCSCc1cccc(Cl)c1)NCCc1ccccc1	none
Cc1cc2c(=O)n(Cc3ccco3)c(SCC(=O)N3CCCc4ccccc43)nc2s1	Pol beta inh inconclusive (no result: PI5P4Ka inh)
O=C(Nc1nnc(SCc2ccc(F)cc2)s1)C1Cc2ccccc2CN1C(=O)c1ccco1 (centres undefined)	Pol kappa inh inconclusive, Pol eta inh 22µM, PI5P4Ka inh inconclusive, Pol iota inh inconclusive
CC(=O)C1=C(c2ccc(Br)cc2)C(=O)c2ccccc2C1=O	Pol kappa inh inconclusive, Pol iota inh 3.5µM
c1ccc(-c2cc(-c3ccccc3)c3c(n2)-c2ccccc2OC3)cc1	none (no result: PI5P4Ka inh)
CCCCC/C=C\C/C=C\C/C=C\CCCCCCC(=O)O	none (no result: Pol eta inh, Pol beta inh, PI5P4Ka inh, FEN1 inh, Pol iota inh)
CC[n+]1ccccc1/C=C1\Sc2ccc(C)cc2N1C	Pol beta inh 71µM, Pol iota inh inconclusive
CN(Cc1ccco1)C(=O)CCc1nc2sc3c(c2c(=O)[nH]1)CCCC3	Pol kappa inh inconclusive, Pol eta inh inconclusive, PI5P4Ka inh inconclusive, Pol iota inh 44.7µM
CCCCCNC(=O)C(=O)NCC(c1ccc2c(c1)OCO2)N1CCOCC1 (centres undefined)	none (no result: PI5P4Ka inh)
CC(C)C[C@@H](/C=C/S(C)(=O)=O)NC(=O)[C@H](CC(C)C)NC(=O)[C@H](CC(C)C)NC(=O)OCc1ccccc1	none (no result: Pol eta inh, Pol beta inh, PI5P4Ka inh, FEN1 inh, Pol iota inh)
OC[C@@H]1O[C@@H](O)[C@H](O)[C@H](O)[C@@H]1O	none (no result: Pol eta inh, Pol beta inh, PI5P4Ka inh, FEN1 inh, Pol iota inh)
COc1cccc2cc(C(=O)C3=C(O)C(=O)N(Cc4ccco4)C3c3cccnc3)oc12 (centres undefined)	Pol eta inh 3.5µM
CC(=O)Nc1ccc(NC(=O)C(OC(=O)c2ccccc2)C(OC(=O)c2ccccc2)C(=O)O)cc1 (centres undefined)	none
O=C(Nc1nnc(C2CC2)s1)C1Cc2ccccc2CN1C(=O)c1ccco1 (centres undefined)	Pol eta inh inconclusive, Pol beta inh 7.9µM, PI5P4Ka inh inconclusive, Pol iota inh 28µM
COC(=O)C1=C(C)N(CCCC(=O)O)C(=O)NC1c1ccc(OC)cc1 (centres undefined)	PI5P4Ka inh -62 (no result: Pol beta inh)
CCCCn1c2ccccc2c2nnc(SCC(=O)Nc3ccc(NC(C)=O)cc3)nc21	Pol beta inh 14.1µM, FEN1 inh inconclusive (no result: PI5P4Ka inh)
O=C(Cn1ncc2c3ccccc3n(Cc3ccccc3)c2c1=O)NCc1cccs1	none (no result: PI5P4Ka inh)
COc1ccccc1NC(=O)COC(=O)C1=NN(c2ccccc2)C(=O)CC1	none (no result: Pol beta inh)
COc1cc2c(cc1OC)CN(Cc1nc3ccsc3c(=O)[nH]1)CC2	Pol kappa inh inconclusive, Pol eta inh 17.8µM, Pol beta inh inconclusive, Pol iota inh inconclusive
Cc1ccc(C(=O)O)cc1NC(=O)Nc1cccc2ccccc12	none
O=C(COc1ccccc1[N+](=O)[O-])N/N=C/C=C/c1ccco1	Pol eta inh inconclusive, Pol beta inh inconclusive, Pol iota inh inconclusive
O=C1CSC(=S)N1N1C(=O)c2cccc([N+](=O)[O-])c2C1=O	Pol beta inh 3.2µM (no result: Pol kappa inh, Pol eta inh, PI5P4Ka inh, FEN1 inh, Pol iota inh)
O=C1NC(=S)N/C1=C/c1cccc([N+](=O)[O-])c1O	Pol eta inh inconclusive, PI5P4Ka inh -89.1
CCc1ccc(Nc2ccc3nonc3c2[N+](=O)[O-])cc1	none (no result: Pol beta inh)
C=CCn1c(SCC(=O)NCCOC)nc2scc(-c3ccco3)c2c1=O	Pol kappa inh inconclusive, Pol eta inh 18µM, Pol beta inh inconclusive, Pol iota inh inconclusive
COc1ccc2c(CC(=O)OCC(=O)N(C)c3c(N)n(Cc4ccccc4)c(=O)[nH]c3=O)coc2c1	Pol iota inh inconclusive (no result: Pol beta inh)

Screens (PubChem BioAssay)
